Data from PubChem BioAssay AID2366 (The Scripps Research Institute Molecular Screening Center, 2010).
Unmarked numbers belong to inactive results.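 The calls were made as follows: active = compounds picked for the later follow-up tests because of their potency and selectivity; inactive = compounds skipped in follow-up as weaker or less selective.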

Assay: endogenous PME-1 and serine hydrolase inhibition – cell lysate, mouse brain cytosol, FP-rhodamine, gel ABPP, selectivity assay for PME-1 inhibitor project, dose response (AID 2366)
Conditions: gel-based ABPP

N#C/C(=C\c1cccn1S(=O)(=O)c1cccc(C#N)c1)S(=O)(=O)c1ccc(F)cc1
IC50: > 50 µM

CS(=O)(=O)/C(C#N)=C/c1cccn1S(=O)(=O)c1ccc([N+](=O)[O-])cc1
IC50: > 50 µM

CC(C)(C)S(=O)(=O)/C(C#N)=C/c1cccn1S(=O)(=O)c1ccccc1
IC50: > 50 µM

CS(=O)(=O)/C(C#N)=C/c1cccn1S(=O)(=O)c1ccccc1
IC50: > 50 µM

N#C/C(=C\c1cccn1S(=O)(=O)c1cccc([N+](=O)[O-])c1)S(=O)(=O)c1ccc(F)cc1
IC50: > 50 µM
